# Measured values published in ChEMBL document CHEMBL3988442, “University of Dundee, Small-Polar-MMV Screening Library” (2021).
# Legend:
# [1] = target: T1, Aspartate--tRNA(Asp/Asn) ligase (Mycobacterium tuberculosis (strain ATCC 25618 / H37Rv)) (UniProt P9WFW3); assay: Assay for Asp RNA synthetase-1 from Mycobacterium tuberculosis; type: functional; parameters: scale not given: direction of the effect not stated beside the values; conditions: 30 µM; note: in the data most compounds retested in dose-response had high values
# T1 sequence (whole entry): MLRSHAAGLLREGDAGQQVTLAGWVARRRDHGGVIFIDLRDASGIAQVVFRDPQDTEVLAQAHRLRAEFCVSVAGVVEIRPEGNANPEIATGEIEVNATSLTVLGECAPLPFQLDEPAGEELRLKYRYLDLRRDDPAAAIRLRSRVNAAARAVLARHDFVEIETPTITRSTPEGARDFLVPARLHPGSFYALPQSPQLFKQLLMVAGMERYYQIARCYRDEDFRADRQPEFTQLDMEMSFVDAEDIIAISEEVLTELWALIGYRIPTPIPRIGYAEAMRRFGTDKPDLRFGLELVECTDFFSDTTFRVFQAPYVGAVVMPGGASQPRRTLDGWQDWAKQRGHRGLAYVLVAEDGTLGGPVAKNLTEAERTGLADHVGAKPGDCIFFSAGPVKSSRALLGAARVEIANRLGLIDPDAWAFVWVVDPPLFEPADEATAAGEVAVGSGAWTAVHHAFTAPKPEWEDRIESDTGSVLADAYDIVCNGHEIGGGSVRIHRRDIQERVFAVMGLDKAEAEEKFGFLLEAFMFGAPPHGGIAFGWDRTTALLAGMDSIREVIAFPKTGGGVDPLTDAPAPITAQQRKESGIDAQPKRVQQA
# [2] = target: Shiga toxin 2 (Escherichia coli O157:H7) (UniProt P09385+P09386); assay: E. coli 0.157:H7 Shiga Toxin SOP - stx2 screening assay; type: functional; parameters: scale not given: direction of the effect not stated beside the values; conditions: 30 µM
smiles,measurement,setting,value
CN(Cc1ccc(F)cc1)[C@@H]1CN(C(=O)c2cccs2)C[C@H]1O,Percent Effect,[1],4.22%
same,Percent Effect,[2],-17.2%
Cc1nc(C(=O)N2CCCC2c2c(C)nn(C)c2C)ccc1C#N (configuration not stated),Percent Effect,[1],-1.21%
same,Percent Effect,[2],-18%
CC(=O)N1CCC(c2ccnc(Nc3cncnc3)n2)C1 (configuration not stated),Percent Effect,[1],-0.956%
same,Percent Effect,[2],-11.8%
CN(CCO)C[C@@H]1CN(C(=O)c2c(F)cccc2Cl)C[C@@H]1CO,Percent Effect,[1],2.26%
same,Percent Effect,[2],-49%
CC(C)CS(=O)(=O)N1C[C@H]2C[C@H](C(=O)NCc3ccccc3)[C@@H](C1)O2,Percent Effect,[1],2.67%
same,Percent Effect,[2],-41.8%
CN(C)CC1CN(C(=O)NCc2ccccc2)Cc2nccn2C1 (configuration not stated),Percent Effect,[1],-0.114%
same,Percent Effect,[2],-2.62%
CC(C(=O)NCc1ccnc(N2CCCC2)c1)n1cncn1 (configuration not stated),Percent Effect,[1],-2.83%
same,Percent Effect,[2],27.3%
CC(CNCc1ccncc1)Oc1ccccn1 (configuration not stated),Percent Effect,[1],-2.38%
same,Percent Effect,[2],-57%
O=C(Nc1nc2c(s1)CN(S(=O)(=O)C1CC1)CC2)c1c(F)cccc1F,Percent Effect,[1],-0.834%
same,Percent Effect,[2],2.22%
COC(=O)C(c1cc(F)ccc1F)N(C)C(=O)c1csnn1 (configuration not stated),Percent Effect,[1],3.92%
same,Percent Effect,[2],-19.1%
O=c1[nH]c2c(c(=O)n1C1CCCCC1)CCC2Nc1ccccc1 (configuration not stated),Percent Effect,[1],3.05%
same,Percent Effect,[2],1.28%
CCc1nc(C2CCCN(C(=O)c3cccc4c3ccn4C)C2)no1 (configuration not stated),Percent Effect,[1],-0.845%
same,Percent Effect,[2],4.78%
CC(C)CN1C[C@H]2CCN(c3ncccn3)CC[C@H]2S1(=O)=O,Percent Effect,[1],2.71%
same,Percent Effect,[2],-33%
CN(Cc1cn2c(n1)CN(c1ncc(F)cn1)CC2)Cc1ccco1,Percent Effect,[1],2.34%
same,Percent Effect,[2],-8.28%
Cn1ncc2c(NCCOc3ccc(F)cc3)nc(C3CCCC3)nc21,Percent Effect,[1],2.47%
same,Percent Effect,[2],-46.7%
COC[C@@H]1CC[C@H]2[C@H](CCN2S(=O)(=O)c2ccc(OC)cc2)O1,Percent Effect,[1],-2.58%
same,Percent Effect,[2],1.36%
